Data as given in PubChem BioAssay.
The other results are listed elsewhere or left out. The source made the active and inactive calls. Rule as the data show it, unless noted: active = activity above about 50%; inactive = the rest.

Tests used:
[1] = molecular target: Tumor necrosis factor receptor superfamily member 10B (Homo sapiens) (UniProt O14763); assay: viability loss of caspase-8 NB7 cells with TRAIL – with/without TRAIL, luminescence panel, confirmation (AID 651596); conditions: NB7 neuroblastoma + caspase-8, TRAIL sensitization, NB7 Caspase-8, with TRAIL, mean of runs, at 10 µM, stronger effect = higher value
Sequence of Tumor necrosis factor receptor superfamily member 10B (Homo sapiens) (O14763 whole entry, looked up): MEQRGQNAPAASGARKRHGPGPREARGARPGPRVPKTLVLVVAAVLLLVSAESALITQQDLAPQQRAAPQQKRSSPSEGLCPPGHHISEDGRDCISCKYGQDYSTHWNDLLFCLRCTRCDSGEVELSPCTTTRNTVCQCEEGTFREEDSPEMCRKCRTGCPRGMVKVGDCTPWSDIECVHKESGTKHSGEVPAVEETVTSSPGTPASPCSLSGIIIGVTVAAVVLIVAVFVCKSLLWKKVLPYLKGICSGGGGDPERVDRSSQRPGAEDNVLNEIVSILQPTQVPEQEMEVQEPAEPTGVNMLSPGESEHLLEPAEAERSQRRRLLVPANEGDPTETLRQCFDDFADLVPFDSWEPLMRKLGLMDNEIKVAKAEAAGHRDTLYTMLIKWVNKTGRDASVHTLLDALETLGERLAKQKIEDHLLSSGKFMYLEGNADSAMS

[2] = as above; conditions: NB7 neuroblastoma + caspase-8, without TRAIL, NB7 Caspase-8, without TRAIL, mean of runs, at 10 µM
[3] = molecular target: Tumor necrosis factor receptor superfamily member 10B (Homo sapiens) (UniProt O14763); assay: compound enhancement of TRAIL-induced cell killing – NB7 cells plus caspase-8, luminescence, panel, dose response (AID 652002); conditions: NB7 neuroblastoma +caspase-8, TRAIL sensitization, luminescence viability, NB7+Caspase-8, with TRAIL, run 1; at 12.5 µM (top of the series)
[4] = molecular target: Tumor necrosis factor receptor superfamily member 10B (Homo sapiens) (UniProt O14763); assay: as above; conditions: NB7 neuroblastoma +caspase-8, TRAIL sensitization, luminescence viability, NB7+Caspase-8, with TRAIL, run 2; at 12.5 µM (top of the series)
[5] = as above; conditions: NB7 neuroblastoma +caspase-8, no TRAIL, compound-alone cytotoxicity counter-screen, luminescence viability, NB7+Caspase-8, run 1; at 12.5 µM (top of the series) unless noted
[6] = as above; conditions: NB7 neuroblastoma +caspase-8, no TRAIL, compound-alone cytotoxicity counter-screen, luminescence viability, NB7+Caspase-8, run 2; at 12.5 µM (top of the series) unless noted
[7] = molecular target: COP9 signalosome complex subunit 5 (Homo sapiens) (UniProt Q92905); assay: blockers of CSN-driven cullin deneddylation – biochemical, fluorescence polarization, single concentration, SCF-Nedd8OG substrate, confirmation (AID 720654; in the data active = inhibition above about 50%;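 also: 0% = DMSO with enzyme and 100% = no enzyme wells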); conditions: Csn5 deneddylation of SCF-Nedd8OG, 90 min, at 16.6 µM, stronger effect = higher value
Sequence of COP9 signalosome complex subunit 5 (Homo sapiens) (Q92905 whole entry, looked up, one chain of several): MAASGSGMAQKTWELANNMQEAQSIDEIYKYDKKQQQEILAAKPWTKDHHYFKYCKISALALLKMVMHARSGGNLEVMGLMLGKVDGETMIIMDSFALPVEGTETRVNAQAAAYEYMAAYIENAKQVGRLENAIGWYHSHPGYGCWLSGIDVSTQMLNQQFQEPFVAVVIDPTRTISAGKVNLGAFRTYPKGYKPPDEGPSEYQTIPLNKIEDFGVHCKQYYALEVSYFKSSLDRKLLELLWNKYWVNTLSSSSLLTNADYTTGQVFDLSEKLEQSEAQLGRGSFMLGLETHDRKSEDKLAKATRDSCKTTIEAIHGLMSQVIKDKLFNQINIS

[8] = molecular target: 72 kDa type IV collagenase (Homo sapiens) (UniProt P08253); assay: human MMP-2 inhibitors, single-point check – biochemical, fluorescence, single concentration, counter-screen for CSN deneddylation inhibitor project, confirmation (AID 720655;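 active = corrected plate-normalized z-score of 5 or more, or -5 or less, or inhibition of 15% or more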;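 also: plate controls were DMSO wells with enzyme for no effect and buffer wells lacking MMP-2 for full effect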); conditions: recombinant MMP-2, FRET substrate fluorescence, 60 min; at 16.6 µM
Sequence of 72 kDa type IV collagenase (Homo sapiens) (P08253 whole entry, looked up): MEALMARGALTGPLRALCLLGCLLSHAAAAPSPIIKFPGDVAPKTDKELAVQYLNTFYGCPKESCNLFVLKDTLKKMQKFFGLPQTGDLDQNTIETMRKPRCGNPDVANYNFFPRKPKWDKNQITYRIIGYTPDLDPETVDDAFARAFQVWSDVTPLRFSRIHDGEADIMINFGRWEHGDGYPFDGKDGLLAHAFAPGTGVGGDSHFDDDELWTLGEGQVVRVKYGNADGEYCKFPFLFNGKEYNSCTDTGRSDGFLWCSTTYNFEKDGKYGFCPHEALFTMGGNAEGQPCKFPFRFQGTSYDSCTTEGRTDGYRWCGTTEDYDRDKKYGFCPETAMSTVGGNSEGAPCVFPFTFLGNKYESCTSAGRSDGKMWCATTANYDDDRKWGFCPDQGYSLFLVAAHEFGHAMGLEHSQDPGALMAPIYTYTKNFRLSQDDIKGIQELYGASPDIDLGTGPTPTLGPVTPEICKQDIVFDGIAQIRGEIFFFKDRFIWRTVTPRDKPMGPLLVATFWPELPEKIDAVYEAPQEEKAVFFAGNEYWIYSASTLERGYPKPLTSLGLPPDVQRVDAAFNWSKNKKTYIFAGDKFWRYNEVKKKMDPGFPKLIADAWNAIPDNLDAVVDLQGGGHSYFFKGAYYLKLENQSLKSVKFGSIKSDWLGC

Prothrombin (Bos taurus) = Prothrombin (Bos taurus) (UniProt P00735); assay: thrombin cleavage blockers, FP readout – biochemical, fluorescence polarization, single concentration, counter-screen for CSN deneddylation inhibitor project, confirmation (AID 720656;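 active = inhibition at or above a set limit, with a fluorescence interference ratio between 0.5 and a set maximum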); conditions: bovine thrombin cleavage of Ub4-pepOG, at 16.6 µM, stronger effect = higher value
Sequence of Prothrombin (Bos taurus) (P00735 whole entry, looked up): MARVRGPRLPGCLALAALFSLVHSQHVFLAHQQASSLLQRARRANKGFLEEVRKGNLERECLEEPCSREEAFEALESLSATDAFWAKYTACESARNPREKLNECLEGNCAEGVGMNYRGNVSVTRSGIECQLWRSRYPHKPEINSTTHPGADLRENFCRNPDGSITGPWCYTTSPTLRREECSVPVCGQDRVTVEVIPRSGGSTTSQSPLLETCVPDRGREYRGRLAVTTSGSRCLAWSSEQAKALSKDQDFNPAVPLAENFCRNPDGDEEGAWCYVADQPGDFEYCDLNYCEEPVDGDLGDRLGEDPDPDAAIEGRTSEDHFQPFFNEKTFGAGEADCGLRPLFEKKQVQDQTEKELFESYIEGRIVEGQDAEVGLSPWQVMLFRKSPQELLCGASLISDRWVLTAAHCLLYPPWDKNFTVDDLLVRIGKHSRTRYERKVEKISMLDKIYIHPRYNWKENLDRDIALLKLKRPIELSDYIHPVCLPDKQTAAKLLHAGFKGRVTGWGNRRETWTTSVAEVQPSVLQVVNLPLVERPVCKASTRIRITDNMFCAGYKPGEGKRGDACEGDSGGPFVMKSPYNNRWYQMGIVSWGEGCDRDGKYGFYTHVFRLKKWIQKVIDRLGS

| SMILES | activity [1] | activity [2] | activity, % sensitization [3] | activity, % sensitization [4] | activity, % sensitization [5] | activity, % sensitization [6] | inhibition [7] | inhibition [8] | inhibition (Prothrombin (Bos taurus)) |
| --- | --- | --- | --- | --- | --- | --- | --- | --- | --- |
| COc1cccc(C(=O)Nc2ccc(C3CC3(Cl)Cl)cc2)c1 (stereo not given) | 47% | 46.5% | 12.6% | 30.2% | 5.52% | 21.8% |  |  |  |
| C/C(=N\NC(=O)c1n[nH]c2c1CCC2)c1ccco1 | 55.8% | 51.4% | 28.7% | 33.5% | 27.9% | 24.1% |  |  |  |
| CSc1nc(N)n2nc(-c3ccc(Cl)cc3)cc2n1 | 63.9% | 45.2% | -2.8% | -10.2% | 0.419% | -17.1% |  |  |  |
| Cc1ccc(NC(=O)c2cc3ccccc3o2)nc1 | 58.9% | 49.5% | 32.6% | 41.2% | 43% | 41.7% |  |  |  |
| c1ccc(-c2cnc(-c3ccccn3)nn2)cc1 | 61.4% | 53.5% | 26.5% | 46.5% | 52.7% | 36.1% |  |  |  |
| O=c1cc(-c2ccccc2)nc2cc(-c3ccc(F)cc3)[nH]n12 | 57.6% | 47% | 5.68% | -3.23% | -19% | -21.3% |  |  |  |
| Cc1c(P(=S)(c2ccccc2)c2ccccc2)[n+]2ccccc2n1CCc1ccccc1 | 52% | 44.7% | 3.09% | 9.7% | 3.44% | 9.46% |  |  |  |
| O=C(c1cnc(Cl)c(Cl)c1)N1CCN(S(=O)(=O)c2ccc3ccccc3c2)CC1 | 45.5% | 25.1% | -9.83% | -9.66% | 3.76% | -5.02% |  |  |  |
| O=C1CCCc2nc(N3CCc4ccccc43)ncc21 | 45.5% | 25.6% | 22.4% | -9.35% | 0.829% | -3.85% |  |  |  |
| O=C(N/N=C/c1cccnc1)c1ccc2c(c1)OCO2 | 51.9% | 42.5% | 32.8% | 32.4% | 32.2% | 46.2% |  |  |  |
| Cc1ccnc(NC(=O)Nc2ccc3c(c2)OCO3)c1 | 51% | 41% | 40.8% | 17% | 0.866% | -33.8% |  |  |  |
| C/C(=N\NC(=O)c1csc(C)c1C)c1ccco1 | 46.9% | 40.4% | 34.8% | 13.8% | 22.5% | -4.13% |  |  |  |
| O=C1c2ccc3c4c(ccc(c24)C(=O)N1c1cccc(O)c1)C(=O)N(c1cccc(O)c1)C3=O | 63.2% | 53.8% | 52.1% | 35.7% | 29.8% | 21.3% |  |  |  |
| O=C(Nc1ccc2c(c1)OCO2)c1ccc2c(c1)OCO2 | 56.3% | 53.1% | 46.4% | 44.3% | 50.5% | 33.4% |  |  |  |
| CSc1ccc(/C=C/c2ccc3cccc(O)c3n2)cc1 | 48.5% | 53.9% | 31.9% | 41.1% | 23.2% | 36.6% |  |  |  |
| COC(=O)CSc1nc2cc(C)ccc2cc1C#N | 63.1% | 53.9% | 45.7% | 53.4% | 15.2% | 24.1% |  |  |  |
| COc1cc(SC#N)ccc1N=Cc1c(C)[nH]n(-c2ccc(Cl)cc2)c1=O | 66.9% | 41.2% | -29.2% | -11.6% | -15.4% | -20.1% |  |  |  |
| Cc1cc(NC(=O)C2CCCC2)nc2c1c(=O)oc1ccccc12 | 68.7% | 50.2% | 15% | -6.85% | 0.143% | 17.1% |  |  |  |
| CCOc1ccc(-c2nnc(-c3ccccc3)o2)cc1 | 56% | 47.3% | 39.4% | 39.8% | 11.9% | -2.15% |  |  |  |
| C#Cc1ccc(NC(=O)C2(C)CCN2C(=O)Cc2ccc(C(C)C)cc2)cc1 (stereo not given) | 79.1% | 49.2% | 18.4% | 11.5% | 1.52% | 54.8% |  |  |  |
| CCCCc1nc(NCCN)c(C#N)c2c1CSC(C)(C)C2 | 72.5% | 53.7% | -8.34% | -1.9% | 3.06% | -6.28% |  |  |  |
| CC1(C)N=C(N)N=C(N)N1c1ccc(Oc2ccc(Cl)cc2)c(Cl)c1 | 57.3% | 51% | 50.2% | 62.6% | 60.3% | 68.3% [at 6.25 µM] |  |  |  |
| Cc1ccc(S(=O)(=O)Nc2ccccc2C(=O)Nc2nc(-c3ccc(F)cc3)cs2)cc1 | 56.5% | 51.6% | 32% | 39.6% | 24.6% | 40.4% |  |  |  |
| O=C(Nc1ccc(Br)cc1F)c1ccc2c(c1)OCCO2 | 56.6% | 43% | 35.1% | 39.5% | 7.23% | 34.6% |  |  |  |
| O=C(O)C(c1ccccc1)N1C(=O)/C(=C\c2ccc(-c3cccc(Cl)c3)o2)SC1=S (stereo not given) |  |  |  |  |  |  | 14.6% (inactive) | -20.6% (inactive) | 51.9% (active) |
| COc1ccc(/C(C)=N/Nc2nncc3ccccc23)cc1 | 59.6% | 49.8% | 19.4% | 54.6% | 27.1% | 10.8% |  |  |  |
| Cc1ccc(-c2nn(-c3ccccc3)cc2/C=C2\SC(=S)N(CCCCCC(=O)O)C2=O)o1 |  |  |  |  |  |  |  | -170% (active) | -24.4% (inactive) |
| Cc1ccc(C(=O)O)cc1-c1ccc(/C=C2\SC(=O)N(CC(=O)Nc3ccc4c(c3)OCO4)C2=O)o1 |  |  |  |  |  |  | 155% (active) | -3.01% (inactive) | 7.47% (inactive) |
| COc1ccc(-c2nnc(SCC(=O)c3[nH]c(C)c(C(C)=O)c3C)o2)cc1 | 54.1% | 53.9% | -37% | -7.9% | -20.2% | -16.4% |  |  |  |
| CN1C[C@@H]2[C@@H]3C(=O)N(Cc4ccccc4)C(=O)[C@@H]3[C@](Cc3ccccc3)(C1=O)N2C(=O)c1ccc(C(C)(C)C)cc1 | 74.5% | 47.9% | -1.09% | 15.8% | 7.44% | -17% |  |  |  |
